High-throughput results (PubChem BioAssay)
Shiga toxin inh: A qHTS for Small Molecule Inhibitors of Shiga Toxin | inhibition, % at 38.7 µM | Vero cells, Shiga toxin protein synthesis inhibition reporter | actives 9.2% (n = 290,000); in the data active = inhibition mostly above about 28%, no sharp cut-off; inactive = mostly below about 43%; also: 0% is about no effect
Cycloheximide cs: Cycloheximide Counterscreen for Small Molecule Inhibitors of Shiga Toxin. cell reporter, cycloheximide protein synthesis inhibition counterscreen. max response, %. actives 12% (n = 300,000); in the data active = max response mostly above about 13%, no sharp cut-off; inactive = mostly below about 14%; also: read at 38.3 µM for the half of the compounds with a filed dose; 0% is about no effect
Pf growth 96h: Primary qHTS for delayed death inhibitors of the malarial parasite plastid, 96 hour incubation. actives 6.9% (n = 320,000). P. falciparum luciferase reporter growth, 96 h. Potency, µM (titrated, usually from 28.7 µM), without a hit: at the top dose activity change, negative = inhibition, usual class: inhibitors. AID 504834, 2011; also: potency is read from the fitted curve at half-maximal effect; % is scaled to controls: 0 for no effect and ±100 for the full control effect
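Two-generation exposure (96 h) targets delayed-death phenotype. Reporter parasites carrying integrated firefly luciferase, in red cells at 2% hematocrit and 0.05% parasitemia final, kept at 37 C, 5% CO2; luminescence loss indicates inhibition.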
Pf growth 48h: Primary qHTS for delayed death inhibitors of the malarial parasite plastid, 48 hour incubation | P. falciparum luciferase growth in erythrocytes, 48 h | Potency, µM (doses to about 28.7 µM), for the others: top-dose activity change, negative = inhibition, usual class: inhibitors | actives 5.9% (n = 310,000); also: potency is read from the fitted curve at half-maximal effect; % is scaled to controls: 0 for no effect and ±100 for the full control effect
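Luciferase-expressing parasites in RBCs, 2% Hct / 0.1% parasitemia final; RPMI 1640 + 0.5% Albumax; 37 C, 5% CO2, one generation; luminescence read-out, lower signal = inhibition.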
NS1 inh: qHTS Assay for Inhibitors of Influenza NS1 Protein Function. actives 0.4% (n = 270,000). Potency, µM (doses to about 46.1 µM), for the others: at the top dose activity, positive = more growth. AID 2326, 2010; calls by dose curve; also: potency is read from the fitted curve at half-maximal effect; actives are rising curves; nearly all actives have a fitted effect of over 50% in size
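Growth recovery, yeast-based: influenza A NS1 expressed in S. cerevisiae causes slow growth, and suppressors are detected by OD600. The parent strain without NS1 is used as positive control.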
Active calls of the source: *; u = inconclusive; x = not tested or not shown; [ ] = dose if it differs, or a comment. This is a sample that favours compounds with a hit; in the whole collection about 21% have one here. Unless noted, calls follow the shape of the dose curve; as a rule, active = well fitted inhibition curve with a large enough effect; inconclusive = small, poorly fitted or top-dose-only effect, or another doubt; inactive = no such curve, though single readings can be large or run the other way.

SMILES	Shiga toxin inh	Cycloheximide cs	Pf growth 96h	Pf growth 48h	NS1 inh
COc1ccc(OC)c(CN2CCC(C(=O)N3CCOCC3)CC2)c1	-1	-1	9.3µM*	0%	-10%
CC(C)C(CCNC(=O)CC(Cc1ccccc1)c1ccco1)c1ccco1 (stereo not given)	-10	22*	13µM*	u	-4%
COc1ccc(C[C@H](N)C(=O)N[C@H]2[C@@H](O)[C@H](n3cnc4c(N(C)C)ncnc43)O[C@@H]2CO)cc1	x	x	0.17µM*	0.1µM*	x
Cc1[nH]c2ccccc2c1/C=C/c1nc2ccccc2c(=O)n1-c1cccc([N+](=O)[O-])c1	-13	-1	3.7µM*	2.1µM*	15%
Cc1csc(NC(=O)CSc2nnnn2C)n1	53*	25*	9.3µM*	203%	5%
Cc1ccc(-c2[nH]n3c(=O)c4c(nc3c2C)CCCC4)cc1	-5	3	-28%	0.046µM*	u
NC(=O)CC(NC(=O)c1cccc(Br)c1)c1ccc(NC2CCCCCCCCCCC2)c([N+](=O)[O-])c1 (stereo not given)	-4	-2	u	13%	11%
COc1ccc(N2CCN(C(=O)c3cc4ccccc4o3)CC2)cc1	13	10	52%	3%	1%
CCCCn1c2ccc(C)cc2c2nnc(SCCN3CCCCC3)nc21	3	-1	u	13µM*	-6%
COC(=O)C1C(O)=C(C=Nc2ccc3ccccc3c2)C(=O)CC1(C)C (stereo not given)	17	15*	-6%	0%	-22%
CC1SC(C)C(=O)N(CC(=O)NCc2ccc(F)cc2)C1=O (stereo not given)	4	13*	35%	-1%	-7%
COc1ccc(N2CCN(S(=O)(=O)c3ccc4c(c3)NC(=O)C(C)S4)CC2)cc1 (stereo not given)	-13	-1	u	7%	16%
COc1cc(OC)cc(C(=O)NC(=S)Nc2ccc3c4c(cccc24)CC3)c1	8	14	0%	-3%	5%
O=C(Nc1ccc2c(c1)OCO2)c1ccccn1	x	x	414%	259%	x
CN(C(=O)COC(=O)c1sc2ccccc2c1Cl)C1CCCCC1	55*	17	4%	16%	-18%
N=c1n(CCN2CCCCC2)c2ccccc2n1CC(O)c1cccc(Br)c1 (stereo not given)	-8	1	0.74µM*	0.59µM*	0%
O=C1/C(=C\c2ccc(C(F)(F)F)cc2)CSc2sccc21	11	14	0%	u	-6%
CCOc1ccc(/C=C2/Sc3ccc(C(=O)NCC4CCCO4)cc3N(C)C2=O)cc1OC (stereo not given)	-6	13	13µM*	8.3µM*	8%
COc1ccc(CCNC(=O)CSc2nncs2)cc1	14	5	2%	-3%	6%
CCCc1cc(N2CCCC2)n2nc(C)c(-c3ccccc3)c2n1	-9	-1	u	u	-11%
COC(=O)CN1C(=S)N(c2ccc(Cl)cc2)C(=O)C1CC(=O)Nc1ccc(Cl)cc1 (stereo not given)	-9	-3	10%	-5%	-5%
COc1ccc(NC(=O)Nc2cccnc2)cc1	44*	23*	u	118%	x
CN=C(NC1CCCCC1)c1ccc(Cl)cc1	-3	-3	18%	11%	6%
COc1cnc(-c2ccccn2)nc1Sc1ccc(Cl)cc1	-13	-2	1.7µM*	2.3µM*	6%
O=C(NNC(=O)c1ccccc1F)c1cccc(Cl)c1	80*	22*	104%	91%	-14%
SMILES	Shiga toxin inh	Cycloheximide cs	Pf growth 96h	Pf growth 48h	NS1 inh
O=C(c1cc2cc(Cl)cc(Cl)c2oc1=O)N1CCOCC1	-21	-10	8.3µM*	15%	3%
Cc1ccc(-c2csc3ncnc(N4CCN(Cc5ccccc5)CC4)c23)cc1	-5	1	u	u	15%
Cc1nn(-c2ccccc2)c(N)c1C(O)(C(F)(F)F)C(F)(F)F	13	1	54%	10%	6%
CCc1ccc(OCC(=O)N2CC(C(N)=O)Oc3ccccc32)cc1 (stereo not given)	22	7	u	u	3%
COc1ccccc1OCC(=O)Nc1ccc(S(=O)(=O)Nc2nc(C)cc(C)n2)cc1	-1	1	x	-12%	-11%
CC(C)C(=O)Nc1ccc2c(c1)nc(CCN1CCCCC1)n2C	5	6	41%	31%	2%
COc1cccc(OC)c1C(=O)Nc1sc2c(c1C#N)CCC2	10	1	-18%	-20%	u
